ADAM17 inh: ADAM17 inhibitors, primary screen, biochemical, QFRET; Disintegrin and metalloproteinase domain-containing protein 17 (Homo sapiens), P78536; recombinant ADAM17, EDANS/DABCYL FRET peptide cleavage; inhibition, % at 6.95 µM; actives 0.83% (n = 370,000);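 active = inhibition above the mean of compounds lying between control limits plus 3 SD, set per campaign, cut at about 8.5% in these data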;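 note: 0% = DMSO-only wells as the low control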
ADAM10 inh: human ADAM10 inhibitors, primary screen, biochemical, QFRET, HTS; recombinant ADAM10, EDANS/DABCYL FRET peptide cleavage, 3 h; inhibition, % at 7 µM; actives 0.62% (n = 370,000);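 active = inhibition above a per-campaign cutoff equal to the mean of compounds falling between control-based bounds plus 3 SD, cut at about 20% in these data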;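 note: 0% = DMSO wells while the 100% control is not disclosed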
PLC-gamma1 inh: PLC-gamma1 enzyme inhibitors, primary screen, biochemical, fluorescence, purified enzyme | 1-phosphatidylinositol 4,5-bisphosphate phosphodiesterase gamma-1 (Homo sapiens), P19174 | fluorogenic substrate | inhibition, % at 12.2 µM | actives 0.84% (n = 370,000); in the data active = inhibition above about 9.5%
KLK7 zymogen act: proKLK7 zymogen activators, primary screen, biochemical, fluorescence intensity; Kallikrein-7 (Homo sapiens), P49862; purified proKLK7, EDANS-DABCYL substrate fluorescence; 100% is mature enzyme control, 0% vehicle; activation, % at 7 µM; actives 0.9% (n = 370,000);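 active = activation above the mean of all tested compounds plus 3 SD, computed per campaign excluding outliers beyond control limits, cut at about 13% in these data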
PLCb3 inh: human PLC-beta3 inhibitors, primary screen, biochemical, fluorescence; actives 0.18% (n = 370,000); 1-phosphatidylinositol 4,5-bisphosphate phosphodiesterase beta-3 (Homo sapiens), Q01970; inhibition, % at 12.2 µM; Purified PLC-beta3, fluorogenic substrate;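 note: 0% = median of compound wells on plate and 100% = full blocker control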
PLCgamma1 ctr: PLC-gamma1 enzyme inhibitors, counter-screen for PLC-beta3 inhibitor project, biochemical, fluorescence. AID 743258, 2014. inhibition, % at 12.3 µM. shares compounds with PLC-gamma1 inh. purified PLC-gamma1, fluorogenic substrate. actives 3.1% (n = 3,300); in the data active = inhibition above about 9.5%
PLCb3 confirm: PLC-beta3 inhibitor confirmation, biochemical, fluorescence, purified enzyme; shares compounds with PLC-gamma1 inh; fluorogenic substrate fluorescence; inhibition, % at 12.3 µM; actives 1% (n = 3,300)
* hit, by the source's call; x = no result shown. In the library only some 2.9% were active in any assay of this set; here they are far more common. Cut-off read from the data, not from the text of the source, unless noted: active = inhibition above about 11%; inactive = the rest.

SMILES | ADAM17 inh | ADAM10 inh | PLC-gamma1 inh | KLK7 zymogen act | PLCb3 inh | PLCgamma1 ctr | PLCb3 confirm
Cn1ncc2nc[nH]c(=O)c21 | -2 | -4 | 10* | 1 | 1 | -4 | -2
Oc1ccc(C[C@H]2CN([C@@H](Cc3ccccc3)CN3CCC[C@@H]3CN3C(=S)NC[C@@H]3Cc3ccccc3)C(=S)N2CC2CCCCC2)cc1 | 2 | -17 | 4 | 0 | 0 | x | x
COc1cccc(NC(=O)CCC2CCN(C(=O)c3ccc(C(C)=O)s3)CC2)c1 | 1 | -8 | 0 | 0 | -7 | x | x
CCOC(=O)c1c(NC(C)=O)sc2c(OCC(O)CNC(C)(C)C)c(Br)ccc12 (stereo not drawn) | -23 | -84 | -16 | 0 | -13 | x | x
CC(C)(C)NC(=O)NC(=O)COC(=O)Cc1c(Cl)cccc1Cl | 3 | -4 | 9.8* | 0 | -5 | -1 | 2
O=C(NCc1ccccc1)C1=C[C@@H](c2ccccc2)C[C@@H](OCc2ccc(CO)cc2)O1 | -4 | -3 | -4 | 0 | -6 | x | x
O=C1c2ccccc2NC(c2ccco2)N1O (stereo not drawn) | -15 | -37 | -14 | 0 | -12 | x | x
Cc1ccc(C(=O)OCC(=O)Nc2ccccc2C(F)(F)F)cc1S(=O)(=O)N1CCCCC1 | 1 | 5 | 9.8* | 1 | -4 | 3 | 5
CCn1c(SCC(=O)Nc2ccccc2OC)nc2ccccc2c1=O | 1 | 15 | 11* | 0 | 4 | -9 | -5
Fc1ccc(CSc2ncnc3c2oc2ccccc23)cc1 | 4 | 8 | 10* | 0 | 4 | -6 | -5
O=C(Nn1cnnc1)C1Cc2ccccc2CN1S(=O)(=O)c1ccc(F)cc1 (stereo not drawn) | -8 | -6 | 10* | 0 | 3 | -2 | -4
O=C1Cc2ccccc2C(=O)N1Cc1cccc(Cl)c1 | -3 | 10 | -6 | -2 | -13 | x | x
COc1ccccc1C/C(N)=N/O | 0 | 11 | 1 | 0 | 11* | 2 | -75
CC(=O)c1cc(-c2ccc(F)cc2)n(CCC(=O)NC(C)(C)C)c1C | -4 | 5 | 21* | 0 | 7 | 1 | 5
C=CCN(Cc1ccc2c(c1)OCO2)C(C#CCCCC)C(C)C (stereo not drawn) | -2 | -1 | 1 | x | 3 | x | x
Cc1ccccc1NC(=O)N(C)[C@H]1C[C@H]2c3[nH]c4c(-c5ccccc5)cccc4c3CCN2C[C@H]1[C@H](C)O | -5 | -43 | -41 | 1 | -51 | x | x
O=C(CSc1nnc(-c2ccccc2Br)o1)Nc1nncs1 | 5 | 2 | 4 | 0 | 11* | 1 | -1
COC(=O)[C@]12C[C@H](CC(=O)N3CCOCC3)C(=O)N(Cc3ccco3)C1=C[C@H](C(C)(C)C)O[C@@H]2C | -1 | 4 | 1 | 0 | 2 | x | x
O=C(COC(=O)/C=C/c1ccccc1Cl)NC1CC1 | -4 | -12 | 2 | 0 | 2 | x | x
O=S1(=O)CC(N2CCSCC2)CN1Cc1cn(Cc2ccc(C(F)(F)F)cc2)nn1 (stereo not drawn) | 5 | 4 | 13* | 0 | 6 | -3 | 1
O=C(Oc1ccc(Br)cc1C(=S)N1CCCC1)c1ccccc1F | 6 | 10 | 13* | 0 | 2 | -4 | -3
Cc1ccc(C(=O)N2CCN(c3ccc(C(F)(F)F)cn3)CC2)cc1 | -3 | 7 | -1 | 0 | 2 | x | x
CCOC(=O)/C(C#N)=C1\C=CN(C)C(C)=N1 | 0 | 2 | 5 | 0 | 2 | x | x
N#CCCN(C(=O)COC(=O)c1cc(=O)[nH]c2ccccc12)c1ccccc1 | -38 | -158 | -117 | -14 | -152 | x | x
O=C(COC(=O)/C=C/c1ccccc1[N+](=O)[O-])Nc1ccc(OC(F)F)cc1 | 2 | -2 | 11* | -1 | 1 | -5 | -3
SMILES | ADAM17 inh | ADAM10 inh | PLC-gamma1 inh | KLK7 zymogen act | PLCb3 inh | PLCgamma1 ctr | PLCb3 confirm
Cc1ccccc1C(=O)NNC(=O)C(=O)N1CCCCC1 | 4 | -5 | 10* | 0 | 3 | -6 | -3
C=CCCC1(CCC)C(=O)/C(=C(\O)c2ccccc2)C(=O)C(CCC)=C1OC (stereo not drawn) | 0 | -4 | 1 | 0 | -1 | x | x
Cc1ccc2nc(NC(=O)CN3C(=O)NC4(CCCCC4)C3=O)sc2c1 | 4 | 5 | 12* | 1 | 0 | 0 | 1
CSCCC(NC(=O)c1ccccc1Cl)C(=O)N1CCC1 (stereo not drawn) | -8 | -11 | 2 | 0 | -3 | x | x
CCOCCCNC(=O)c1cc2c(=O)n3cccc(C)c3nc2n1C | -47 | -189 | -109 | 1 | -137 | x | x
Cc1[nH][nH]c(=O)c1C(c1ccc(-c2ccc(F)cc2)o1)c1c(C)[nH][nH]c1=O | 5 | 12 | 11* | 0 | 3 | -5 | -1
COc1cccc(S(=O)(=O)N(C)C[C@@H]2OCc3cnnn3CCCC(=O)N([C@@H](C)CO)C[C@H]2C)c1 | -1 | -10 | 3 | 0 | 0 | x | x
COc1cc2[nH]c(=O)n(CCCCCC(=O)NC3CCCC3)c(=O)c2cc1OC | -10 | -12 | 10* | 0 | -5 | 0 | -6
COc1ccc([N+](=O)[O-])cc1NC(=O)C(C)OC(=O)CSC(C)C(=O)Nc1cc(C)on1 (stereo not drawn) | 4 | 3 | 10* | 0 | 4 | -2 | 0
O=C1CN(C(=O)c2c(F)cccc2F)C(c2ccc(F)cc2)c2cc(F)ccc2N1 (stereo not drawn) | -3 | 1 | 7 | 0 | -7 | x | x
CC1CC(C)(C)CC2(C1)NC(=O)N(CC(=O)Nc1cc(C(F)(F)F)ccc1N1CCCCC1)C2=O (stereo not drawn) | 1 | -9 | 2 | 1 | -13 | x | x
CCC1CCCCN1C(=O)CSc1nc2ncccc2[nH]1 (stereo not drawn) | 2 | -8 | 11* | -1 | -7 | -4 | -3
CCOC(=O)C1(CCCc2ccccc2)CCN(C(=O)C(C)n2cncn2)CC1 (stereo not drawn) | 6 | 11 | 9.5* | 1 | -48 | -5 | 3
O=c1oc2ccccc2cc1-c1ccccc1 | -94 | -284 | -62 | 0 | -78 | x | x
CCOc1ccccc1C(=O)N/N=C/c1cccc2cccnc12 | -2 | -4 | 14* | -1 | 7 | -7 | -1

High-throughput results as filed in PubChem BioAssay.
